High-throughput results deposited in PubChem BioAssay by National Center for Advancing Translational Sciences (NCATS).
A selection: hits, their analogues and other compounds. The true share with any hit is near 19%.
TDP1 cell CPT – qHTS for Inhibitors of human tyrosyl-DNA phosphodiesterase 1 (TDP1): qHTS in cells in presence of CPT; chicken DT40 Tdp1-/-;hTDP1 cells + 20 nM CPT, ATP luminescence, 48 h; Potency, µM (highest dose often 46.2 µM), hits mostly inhibitors; 12% of 420,000 active; AID 686979, 2013; further: nearly all actives have a fitted effect of over 55% in size
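Cell growth measured by CellTiter-Glo luminescence after a minimum 48 h, 37 C compound exposure with 20 nM CPT in Tdp1-knockout DT40 cells stably expressing hTDP1, seeded 400/well; qHTS titration format.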
HT1080 IDH1KD tx – qHTS for induction of synthetic lethality in tumor cells producing 2HG: qHTS for the HT-1080-IDH1KD cell line | Potency, µM (highest dose often 46.1 µM), actives largely listed as cytotoxic | HT-1080 IDH1 knockdown viability, ATP luminescence, 48 h | 2% of 360,000 active
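Luminescent ATP read-out (CellTiter-Glo, 10 min at room temperature) after 48 h compound exposure at 37 °C gave viability of IDH1-knockdown HT-1080 cells. Activity was normalised to DMSO and cell-free wells, then fitted as concentration-response curves.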
IL-1B inflam inh – qHTS for Inhibitors of Inflammasome Signaling: IL-1-beta AlphaLISA Primary Screen; THP-1 LPS/ATP IL-1B secretion, AlphaLISA, 16 h; active compounds read low; activity change, % at 57.5 µM; 4.7% of 360,000 active; in the data active means activity change below about -50%; inconclusive means mostly about -30% to -49%
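Secreted IL-1B measured by AlphaLISA bead assay after 16 h compound exposure of THP-1 cells; compounds (final up to 57.5 uM) added 1 h before LPS (250 ng/mL) and ATP (1.25 mM) stimulation; lower signal means less secretion.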
TDP1 cell noCPT – qHTS for Inhibitors of human tyrosyl-DNA phosphodiesterase 1 (TDP1): qHTS in cells in absence of CPT; AID 686978, 2013; DT40 Tdp1-/- hTDP1 cells, no CPT, ATP luminescence, 48 h; Potency, µM (highest dose often 46.2 µM), usual class: inhibitors; 15% of 420,000 active; further: nearly all actives have a fitted effect of over 55% in size
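Chicken DT40 Tdp1-/- cells stably complemented with human TDP1 were seeded at 400 cells/well with DMSO in place of 20 nM camptothecin. After compound pinning, cells grew at least 48 hr at 37 °C; viability read by CellTiter-Glo luminescence.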
HT1080NT lethal – qHTS for induction of synthetic lethality in tumor cells producing 2HG: qHTS for the HT-1080-NT fibrosarcoma cell line; Potency, µM (highest dose often 46.1 µM), hits mostly cytotoxic; 1.6% of 360,000 active; HT-1080-NT fibrosarcoma viability, CellTiter-Glo ATP luminescence, 48 h;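 further: NT is the 2HG producing partner of a matched IDH1 knockdown line; nearly all actives have a fitted effect of over 55% in size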
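Viability by CellTiter-Glo luminescence after 48 h compound exposure at 37C of HT-1080-NT cells (750/well, RPMI, 5% FBS). % activity scaled between DMSO wells and medium-only wells, then curve-fitted and categorized by curve class.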
A number is an active result; 0 = inactive; ? = inconclusive; - = no result given; [ ] = another dose, or the depositor's remark. Unless noted, the call rests on the fitted dose curve; in most records, active means well fitted curve in the direction sought with a large enough effect; inconclusive means small, poorly fitted or top-dose-only effect, or another doubt; inactive means no such curve, though single readings can be large; an effect the other way counts as inactive or inconclusive.

SMILES	TDP1 cell CPT	HT1080 IDH1KD tx	IL-1B inflam inh	TDP1 cell noCPT	HT1080NT lethal
COC(=O)C1=C(c2ccc(F)cc2OCc2ccccc2)C[C@@H]2CC[C@H]1N2C(=O)N1CCCC1	6.51µM	0	0	5.8µM	0
CC(=O)[C@@]1(O)CC[C@H]2[C@@H]3CCC4=CC(=O)CC[C@]4(C)C3(F)[C@@H](O)C[C@@]21C (some centres undefined)	0	-	-	0	-
CCCN(c1ccc(C(C)C)cc1)S(=O)(=O)c1ccc2c(c1)CCN2C(=O)CC	?	-	-	7.3µM	-
CC(C)COC(=O)n1c(=O)oc2cc(S(=O)(=O)N3CCCCC3)ccc21	?	?	0	?	?
C[C@@H]1O[C@@H](O[C@@H]2C=C3CCC4C(CC[C@]5(C)[C@@H](c6ccc(=O)oc6)CC[C@]45O)[C@@]3(C)CC2)[C@H](O)[C@H](O)[C@H]1O (some centres undefined)	0.058µM	0.0092µM	-52	0.015µM	0.0073µM
C=CCc1ccccc1OCCn1c(C2CC(=O)N(Cc3ccc(F)cc3)C2)nc2ccccc21 (centres undefined)	16µM	-	-	?	-
CC(C)Oc1ccc(C2(C#N)CC[N+](C)(C)CC2)cc1	0	0	0	0	0
COc1cc(/C=C/C(=O)c2c(O)n(CCc3ccccc3)c(=O)[nH]c2=O)ccc1O	13µM	12µM	-99	10µM	?
COC(=O)C1=C(c2ccc3ccccc3c2)C[C@@H]2CC[C@H]1N2C(=O)NCc1ccc(F)cc1	?	?	0	16.4µM	?
O=c1c2ccccc2nc(-c2cccs2)n1-c1ccccc1	?	0	0	23µM	0
CC1=C2C3OC(=O)C(C)C3CC[C@@]2(C)C=CC1=O (some centres undefined)	0	0	0	0	0
C[C@H]1CN([C@@H](C)CO)C(=O)CCCn2nncc2CO[C@@H]1CN(C)C(=O)Oc1ccccc1	0	0	0	0	0
COc1ccc(C(C)(C)C)cc1NC(=O)CCCn1c(=O)oc2ccccc21	0	0	0	?	0
Cc1cc(/C=C/c2cccc3sc(C)[n+](CCCCI)c23)ccc1N(CCCl)CCCl	2µM	-	-	1.6µM	-
C[C@]12CC[C@H](O)CC1=CCC1C2CC[C@]2(C)C(=O)[C@H](Br)CC12 (some centres undefined)	?	0	-106	?	0
CC(=O)C1C(N2CC2)CC2C3CC=C4CC(O)CCC4(C)C3CCC21C (centres undefined)	1.8µM	0	-51	5.8µM	0
Clc1cccc(C(c2ccc3nc[nH]c3c2)n2ccnc2)c1 (centres undefined)	?	-	-	27µM	-
Cc1ccnc(NC(=O)CCCc2ccc(N(CCCl)CCCl)cc2)n1	0.231µM	0	0	0.581µM	0
O=C1NC[C@H](CCCCN2C[C@H](Cc3ccccc3)N(CCc3ccccc3)C(=O)C2=O)N(CC2CCCCC2)C1=O	0	?	0	0	0
CC1(C)C(=O)CC[C@@]2(C)C1=CCC1C2CC[C@]2(C)C(=O)CCC12 (some centres undefined)	16µM	0	0	?	0
O=C(Cc1cc(=O)[nH]c(=O)[nH]1)N1CCN(CCO)CC1	0	0	0	0	0
N=C1C(c2ccccc2)=C(O)CN1Cc1ccco1	0	0	0	0	0
CCCCCCC(=O)N/N=C/c1c(O)n(C(C)CC)c(=S)[nH]c1=O (centres undefined)	13µM	15µM	0	9.2µM	?
O=C(N/N=C/c1c(O)n(CCc2ccccc2)c(=O)[nH]c1=O)c1ccccc1O	0	0	0	0	0
O=C(O)C1(Br)CC12c1ccccc1-c1ccccc12 (centres undefined)	0	0	0	0	0
SMILES	TDP1 cell CPT	HT1080 IDH1KD tx	IL-1B inflam inh	TDP1 cell noCPT	HT1080NT lethal
COc1ccc(CN2C(=O)CC(=O)NC2=S)cc1	0	0	0	0	0
C#CC(CC)(CC)NC(=O)Nc1ccc(OCC)cc1	0	0	0	0	0
CN1[C@@H]2CC[C@H]1CC(OC(c1ccc(F)cc1)c1ccc(F)cc1)C2 (some centres undefined)	6.7µM	-	-	9.4µM	-
CCS(=O)(=O)N1Cc2cc(C(=O)N(C)C)nc(-c3cccc(-c4ccc(F)cc4)c3)c2[C@@H]1CCO	0	0	0	0	0
COC(=O)C1=C(c2ccc(F)cc2OCc2ccccc2)C[C@@H]2CC[C@H]1N2C(=O)NCc1ccccc1Cl	?	0	0	?	0
CC(=NCCN1CCOCC1)c1c(O)n(Cc2ccccc2)c(=O)[nH]c1=O	0	0	0	0	0
CCC1=Nc2cc(C(=O)N3CCC4(CC3)OCCO4)ccc2Sc2ccc(Br)cc21	?	0	0	?	0
ClC=C(Cl)Cl	0	-	-	0	-
C=CCN1CCc2cccc3c2[C@H]1Cc1ccc(O)c(O)c1-3	16µM	?	0	18µM	?
COc1cccc(N2C(=O)NC(=O)C3(Cc4cc(C)ccc4N(C)C3)C2=O)c1 (centres undefined)	?	0	0	?	0
C/C(=N\OC(=O)NC(C)C)c1sc(-c2ccccc2)nc1C	?	0	?	?	0
Cc1ccc(NC(=O)CSc2nnc([C@@H](N)Cc3c[nH]c4ccccc34)o2)c(C)c1	0	0	0	0	0
CCn1nc(-c2cccs2)nc2c(=O)n(C)c(=O)nc1-2	0.58µM	2.6µM	-68	1.2µM	3.3µM
CC(c1ccccc1F)n1cc(C(=O)Nc2ccc3nc[nH]c3c2)nn1 (centres undefined)	0	0	0	0	0
COc1ccc2c(c1)CC1(CN2C)C(=O)NC(=O)N(CCc2ccccc2)C1=O (centres undefined)	?	0	0	5.8µM	0
COc1ccc2ccccc2c1CNCCc1ccccc1	23.1µM	0	-54.6	?	0
OC(Cn1c2ccccc2c2ccccc21)C[n+]1cccc2ccccc21 (centres undefined)	18µM	20µM	-68	16µM	0[9.24 µM]
